High-throughput results: PubChem, National Center for Advancing Translational Sciences (NCATS)
Gal4-VP16 FLuc – inhibits Gal4-VP16 luciferase reporter, ROR gamma counter-screen; hit rate 3.5% among 310,000; Potency, µM (series often up to 53.6 µM), actives largely listed as inhibitors; Drosophila S2 Gal4-VP16 UAS-luciferase, luminescence, 20 h; AID 2546;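 note: Gal4-VP16 expression switched on by copper sulfate through the metallothionein promoter; nearly all actives have a fitted effect of over 50% in size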
SW480 rerep – DNA re-replication induction in SW480 cells | hit rate 1.8% among 340,000 | AID 624297 | Potency, µM (doses to about 46.1 µM), usual class: activators | SW480 DNA re-replication, Hoechst DNA content imaging, 48 h; note: nearly all actives have a fitted effect of over 55% in size
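Readout is total intensity of Hoechst-stained nuclei, excited at 405 nm and collected at 500-530 nm. Compound treatment lasted 48 hr at 37 C in 5% CO2 before staining.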
MCF10A rerep – induces DNA re-replication in MCF 10a normal breast cells; MCF 10A DNA re-replication, Hoechst nuclear intensity, 48 h; Potency, µM (titrated, usually from 46.1 µM), actives largely listed as activators; hit rate 2.9% among 350,000; note: nearly all actives have a fitted effect of over 50% in size
RORg inh – blocks mouse ROR gamma transcriptional activity | hit rate 5.4% among 310,000 | Potency, µM (doses to about 53.6 µM), most hits filed as inhibitors | P51450 | AID 2551 | Drosophila S2 Gal4-RORgamma UAS-luciferase reporter, 20 h; note: nearly all actives have a fitted effect of over 60% in size
Target sequence (P51450 whole entry, looked up, the tested form may be a part): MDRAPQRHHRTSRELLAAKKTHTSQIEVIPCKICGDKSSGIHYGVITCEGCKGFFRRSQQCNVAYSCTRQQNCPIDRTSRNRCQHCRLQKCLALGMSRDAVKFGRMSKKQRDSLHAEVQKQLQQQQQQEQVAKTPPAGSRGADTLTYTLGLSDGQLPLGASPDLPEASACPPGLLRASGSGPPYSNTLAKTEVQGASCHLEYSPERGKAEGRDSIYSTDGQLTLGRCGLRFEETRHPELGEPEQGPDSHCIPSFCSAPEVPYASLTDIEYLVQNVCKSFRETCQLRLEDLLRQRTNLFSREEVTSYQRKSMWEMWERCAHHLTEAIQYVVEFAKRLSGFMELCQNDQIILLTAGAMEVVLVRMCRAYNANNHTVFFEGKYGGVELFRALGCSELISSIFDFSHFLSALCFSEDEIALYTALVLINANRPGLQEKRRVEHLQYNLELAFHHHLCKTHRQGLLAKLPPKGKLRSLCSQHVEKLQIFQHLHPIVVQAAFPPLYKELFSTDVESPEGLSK
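Luciferase reporter read in Schneider cells carrying Gal4-RORγ (mouse) and UAS-Photinus luciferase; cells given compound 1 h before 700 uM copper sulfate induction, then incubated 20 h at ambient temperature.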
ELG1 repair inh – inhibitors of ELG1-dependent DNA repair in HEK293T cells. hit rate 2.3% among 330,000. AID 504467. HEK293T ELG1-luciferase reporter, luminescence, 16 h; DNA damage induced by 5-fluorouridine. Potency, µM (highest dose often 46.1 µM), usual class: inhibitors; note: nearly all actives have a fitted effect of over 55% in size
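DMSO vehicle served as the neutral condition. Each well held 2,000 cells given 5-fluorouridine plus compound; after 16 hr at 37 °C/5% CO2, ONE-Glo was added and luciferase measured 30 min later.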
Numbers stand for hits; i = inactive; ? = inconclusive; nt = no result shown; ! = not confirmed by another sample; [ ] = another dose, or the depositor's remark. A selection: hits, their analogues and other compounds. The true share with any hit is near 10%. Calls come from the whole dose curve; as a rule, active = well fitted curve in the direction sought with a large enough effect; inconclusive = small, poorly fitted or top-dose-only effect, or another doubt; inactive = no such curve, though single readings can be large; an effect the other way counts as inactive or inconclusive.

SMILES | Gal4-VP16 FLuc | SW480 rerep | MCF10A rerep | RORg inh | ELG1 repair inh
COC(=O)C(CC(=O)c1ccc(Br)cc1)n1ccnc1 (stereo not given) | 1µM | nt | nt | 0.63µM | ?
COc1ccc(N(CC(=O)NCCc2ccccc2)C(=O)CCC(=O)Nc2nccs2)cc1 | i | i | i | i | i
O=C(CN1C(=O)c2ccccc2S1(=O)=O)Nc1ccccc1 | i | i | 6.5µM | i | i
O=C(NCc1ccco1)N1c2ccccc2Sc2ccccc21 | 35µM | i | i | ? | i
O=[N+]([O-])c1ccc(Cl)cc1N/N=C/c1ccncc1 | i | i | i | i | i
O=C1C(c2ccccc2)NC(=S)N1C1CCCCC1 (stereo not given) | i | i | i | i | i
COc1ccc(-n2cc(CNC3CCN(C)CC3)c(-c3cccc(F)c3)n2)cc1 | ? | i[1.84 µM] | 21µM | ? | i
CCN(C(=O)COC(=O)/C=C/c1nc2ccccc2s1)c1c(N)n(Cc2ccccc2)c(=O)[nH]c1=O | nt | i | i | nt | nt
Cc1nc(-c2ccncc2)nc(NCCNc2ccc(C(F)(F)F)cn2)c1Cl | i | i | i | i | ?
CCCS(=O)(=O)c1c(S(=O)(=O)CCC)c2c(C)cccn2c1C(=O)N/N=C/c1cc(O)cc(O)c1 | i | 6.5µM | ? | ? | i
Cc1ccc(NC(=O)Cc2ccccc2F)cc1S(=O)(=O)N1CCCCCC1 | nt | i | i | nt | 12µM
Cc1ncc(CO)c(/C=N/NC(=O)c2ccc(O)cc2)c1O | ? | nt | i | 10µM | i
Cc1nn(-c2ccccc2)c(N)c1N=Nc1cccnc1 | i | i | i | i | ?
O=C1c2c(O)ccc(O)c2C(=O)c2c(NCCNCCO)ccc(NCCNCCO)c21 | ? | i | i | 10µM! | 11.2µM
COC(=O)c1c(NC(=O)c2ccco2)sc2c1CCC2 | i | i | ? | i | i
COc1cc2c3c(c1)C(C)=CC(C)(C)N3C(=O)C2=O | i | 10µM | ? | i | i
Cn1c2c(c(=O)n(C)c1=O)C(c1ccc(Br)cc1)C(C#N)=C(N)N2 (stereo not given) | i | i | i | i | i
Cc1nc2cncnc2n(-c2ccccc2)c1=O | i | nt | nt | i | nt
COc1ccccc1/C=C/C(=O)NC(=S)NCC1CCCO1 (stereo not given) | ? | i | i | 2.8µM | ?
Cc1ccc2c(c1)C1(OCCCO1)C(=O)N2 | i | i | i | i[1.91 µM] | i
Cc1cc(=O)n2c3ccccc3n(CC(O)CN3CCCC3)c2c1C#N (stereo not given) | i | i | ? | i | ?
CCCCNCC(=O)Nc1sc(C)c(C)c1C(=O)OCC | ? | i | i | 13µM | i
O=C1C=C(Nc2cccnc2)c2ccccc2C1=O | nt | 6.51µM | 9.2µM | nt | nt
Cc1ccc2nc(-c3ccc(NC(=S)NC4CC(C)(C)NC(C)(C)C4)cc3)sc2c1 | i | ? | 29.1µM | ? | ?
COc1ccccc1C(=O)Nc1nnc(CCc2ccccc2)s1 | i | 6.51µM | ? | i | i
SMILES | Gal4-VP16 FLuc | SW480 rerep | MCF10A rerep | RORg inh | ELG1 repair inh
O=c1c(O)c(-c2cccs2)oc2ccc(Cl)cc12 | ? | i | ? | 11µM | i
COc1ccccc1NC(=O)/C(C#N)=C/C=C/c1ccco1 | i | 0.92µM | 8.2µM | i | ?
Cc1nn(CC2CC2)c(=O)n1-c1ccc(Oc2ccccc2)cc1 | ? | i | i | i | ?
CCc1ccc(Nc2n[n+](-c3ccccc3)c(-c3ccc(N(CC)CC)cc3)s2)cc1 | 13µM | i | ? | ? | i
CSc1n[nH]c(=O)n1-c1cccc(Cl)c1 | i | i | i | i | i
CCOC(=O)c1c(S(=O)(=O)Nc2ccc(F)cc2C)c(C)n(C)c1C | i | i | i | i | i
COCCN(Cc1cc2cc3c(cc2nc1Cl)OCO3)C(=O)c1ccc(C)cc1 | ? | ? | i | 1.6µM | ?
Cc1ccc(C(N)=S)c(C)c1 | ? | i | i | 20µM | i
CCn1c(=O)n(CC)c2cc(S(=O)(=O)N3CCc4ccccc43)ccc21 | ? | i | i | ? | 16µM
Cc1ccc(Cc2nc3ccccc3[nH]2)cc1 | i | i | i | i | i
COc1ccc(CNC(=O)COC(=O)c2ccc(F)c(S(=O)(=O)N3CCOCC3)c2)cc1 | nt | i | i | nt | ?
CCOc1ccc(C(=O)NC(=S)Nc2ccccn2)cc1[N+](=O)[O-] | ? | i | i | 0.708µM | ?
COc1cc(-c2nnc(-c3ccccc3)o2)cc(OC)c1OC | i | i | i | ? | 23.1µM
CCc1ccccc1NC(=S)N(Cc1ccco1)C(C)c1cccs1 (stereo not given) | i[10 µM] | i | i | 11µM | i
COc1cccc(NC(=O)CSc2nc3ccccc3c(=O)n2C)c1 | i | i | i | i | 9.2µM
CN(C)CCC(=O)c1cccc(Br)c1 | i | ? | 18µM | ? | i
O=C(C[C@H]1C/C=C\C[C@H](NC(=O)OCC2c3ccccc3-c3ccccc32)C(=O)O[C@H](c2ccccc2)CNC1=O)N[C@H](CO)Cc1ccccc1 | nt | i | i | nt | ?
CC1CCN(Cc2c(C(=O)N/N=C/c3cc(Cl)ccc3O)nnn2-c2nonc2N)CC1 | 4.5µM | i | i | 3.5µM | 2.1µM
COc1cc(C(=O)Nc2ccc(Cl)c(C(F)(F)F)c2)cc(OC)c1OC | i | i | ? | ? | 5.2µM
S=c1nc(Cc2ccc(Cl)cc2)[nH]c2ccccc12 | 11µM | i | ? | 1.8µM | i
CC1C(=O)N2CCCc3cc(NC(=O)COc4ccc(Cl)cc4)cc1c32 (stereo not given) | nt | i | i | nt | i
COc1ccc(S(=O)(=O)N2CCC(C(N)=O)(N3CCCCC3)CC2)cc1OC | i | i | i | i | i
